An excerpt weighted towards active compounds, which were near 4.5% of everything screened.
DAX1 inh-1: DAX1 (NR0B1) inhibitors, primary screen, cell-based, HEK293, Gal4-DAX1, luciferase luminescence | HEK293 Gal4-DAX1 luciferase reporter | hit rate 0.99% among 340,000 | Nuclear receptor subfamily 0 group B member 1 (Homo sapiens), P51843 | inhibition, % at 6.75 µM;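 active = inhibition above the mean over all tested compounds plus 3 SD, cut at about 4.2% in these data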;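 also: 0% = DAX1-transfected cells with DMSO and 100% = empty-vector control cells with DMSO; inhibition shows as a rise in luminescence from relieved DAX1 repression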
hcDAF12 agonist: H. contortus DAF-12 nuclear receptor activators, primary screen, cell-based, luminescence, HEK293, lit1-tk-luc reporter; HEK293 hcDAF-12 lit1-tk-luc reporter; 0% DMSO, 100% Δ7-dafachronic acid; activation, % at 6.8 µM; hit rate 1.4% among 370,000;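 active = activation above the mean of all tested compounds plus 3 SD, cut at about 5.5% in these data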;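 also: 100% = response to 3 µM Δ7-dafachronic acid high control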
hgDAF12 agonist: H. glycines DAF-12 receptor agonists, primary screen, cell-based, luminescence, HEK293, GAL4 fusion, UAS-luciferase. Nuclear hormone receptor DAF-12 (Heterodera glycines), GAL4 fusion. HEK293 GAL4-hgDAF12 UAS-luciferase reporter, agonist luminescence; normalized to butyrate control. activation, % at 6.8 µM. hit rate 1.8% among 370,000. AID 687014, 2013;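 active = activation above a cutoff set at the mean of all screened compounds plus 3 SD, cut at about 10% in these data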;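 also: 0% = DMSO wells and 100% = sodium butyrate wells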
GAA850 FXN act: FXN promoter activators, primary screen, cell-based, luciferase luminescence, HEK293 lucGAA850. hit rate 0.56% among 360,000. HEK293 lucGAA850 FXN promoter luciferase reporter, 24 h; percent of 10 µM SAHA response. activation, % at 6 µM;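 active = activation above the average of all compounds screened plus 3 SD, cutoff fixed separately per campaign, cut at about 7.5% in these data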;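 also: 0% = DMSO wells and 100% = 10 µM SAHA wells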
DAX1 inh-2: DAX1 (NR0B1) inhibitors on StAR promoter, primary screen, cell-based, luminescence, SF-1 (NR5A1), full-length DAX-1. hit rate 1.1% among 370,000. inhibition, % at 6.8 µM. HEK293T StAR-luciferase reporter, SF-1/DAX-1 repression relief;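 active = inhibition above the mean over all tested compounds plus 3 SD, cut at about 3.6% in these data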;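 also: 0% = DAX-1 cells with DMSO and 100% = cells lacking DAX-1 with DMSO; higher inhibition means more luminescence from relief of DAX-1 repression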
ssDAF12 agonist: S. stercoralis DAF-12 nuclear receptor activators, primary screen, cell-based, luminescence, HEK293, GRIP1 co-expression, lit1-tk-luc. hit rate 1% among 370,000. Nuclear hormone receptor DAF-12 (Strongyloides stercoralis). HEK293 ssDAF-12/GRIP1 lit1-tk-luc reporter; % of 3 µM dafachronic acid response. activation, % at 6.8 µM;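 active = activation above the mean over all tested compounds plus 3 SD, cut at about 0.9% in these data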;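 also: 0% = DMSO-only wells and 100% = 3 µM delta7-dafachronic acid wells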
LXR ag: LXR agonists, Gal4 luciferase reporter, confirmation, counter-screen for hcDAF-12 agonist project, cell-based, luminescence, HEK293, H. contortus campaign | shares compounds with hcDAF12 agonist | 3,400 tested, under 10 active | activation, % at 6.8 µM | HEK293 Gal4-LXR tk-luc reporter, 24 h; normalized: DMSO 0%, positive control 100%;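 active = mean percent activation of the reporter above a cutoff set as the average over tested compounds plus their standard deviation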
Target sequence (P55055 whole entry, looked up, the tested form may be a part): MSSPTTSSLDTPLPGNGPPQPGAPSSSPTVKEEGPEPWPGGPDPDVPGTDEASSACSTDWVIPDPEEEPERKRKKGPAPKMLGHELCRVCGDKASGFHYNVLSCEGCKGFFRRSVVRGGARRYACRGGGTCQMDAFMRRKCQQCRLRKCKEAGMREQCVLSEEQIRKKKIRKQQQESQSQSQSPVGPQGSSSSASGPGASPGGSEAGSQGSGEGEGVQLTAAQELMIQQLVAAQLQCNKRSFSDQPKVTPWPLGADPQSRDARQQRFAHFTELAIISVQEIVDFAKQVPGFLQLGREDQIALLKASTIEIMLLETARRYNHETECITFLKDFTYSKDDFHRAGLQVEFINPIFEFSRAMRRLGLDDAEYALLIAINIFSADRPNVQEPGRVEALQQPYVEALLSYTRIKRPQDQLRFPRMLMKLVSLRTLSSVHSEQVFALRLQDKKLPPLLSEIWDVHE
hcDAF12 ag: H. contortus DAF-12 receptor agonists, confirmation, cell-based, luminescence, HEK293, lit1-tk-luc, triplicate; hit rate 61% among 3,400; shares compounds with hcDAF12 agonist; AID 743032, 2013; activation, % at 6.8 µM; HEK293 hcDAF-12 lit1-tk-luc reporter; % of Δ7-dafachronic acid response;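 active = mean activation across triplicate tests above the threshold derived from the earlier primary screen, cut at about 5.5% in these data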;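 also: 0% = DMSO only wells and 100% = 3 µM Δ7-dafachronic acid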
hgDAF12 conf: H. glycines DAF-12 receptor agonists, confirmation, cell-based, luminescence, HEK293, GAL4-LBD fusion | shares compounds with hgDAF12 agonist | HEK293 GAL4-hgDAF12 luciferase reporter, agonist mode; percent of butyrate response | activation, % at 6.8 µM | hit rate 80% among 3,300 | AID 743050, 2013;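 active = mean activation over triplicate wells above the hit cutoff derived from the earlier primary screen, cut at about 11% in these data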;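 also: 0% = DMSO low control and 100% = 2 mM sodium butyrate high control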
LXR ag 2: LXR agonists, Gal4 luciferase reporter, confirmation, counter-screen for hgDAF-12 agonist project, cell-based, luminescence, HEK293, H. glycines campaign; 3,300 tested, under 10 active; shares compounds with hgDAF12 agonist; 24 h; activation, % at 6.8 µM;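 active = mean activation of the triplicate above a set limit carried over from the primary screen, none filed active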
The depositor's hits bear a star; / = not tested or not shown.

SMILES	DAX1 inh-1	hcDAF12 agonist	hgDAF12 agonist	GAA850 FXN act	DAX1 inh-2	ssDAF12 agonist	LXR ag	hcDAF12 ag	hgDAF12 conf	LXR ag 2
CC(C)(C)c1ccc(-c2nnc(SCC(=O)Nc3ccc4c(c3)OCCO4)n2-c2ccc(Cl)cc2)cc1	/	-1	-2	/	0	-2	/	/	/	/
C=CCn1c(COc2ccccc2)nnc1SCC(=O)Nc1ccc(S(=O)(=O)Nc2cc(C)nc(C)n2)cc1	/	2	3	/	0	-1	/	/	/	/
O=c1cc(CN2CCN(S(=O)(=O)c3ccc4ccccc4c3)CC2)nc2sccn12	1	-2	-1	2	0	-2	/	/	/	/
O=C(Nc1ccc2nc(-c3ccc(Br)o3)[nH]c2c1)c1ccco1	0	0	2	4	0	1	/	/	/	/
O=C1/C(=C\c2cccs2)Sc2ccc3ccccc3c21	5.2*	22*	16*	6	4.0*	6.4*	2	19*	31*	1
NC(=O)c1c(NC(=O)c2ccco2)sc2c1CCC2	2	6.7*	14*	-3	2	1.1*	1	8.9*	17*	1
COc1cc(NC(=O)C2CC(c3ccccc3Cl)=NO2)cc(OC)c1OC (stereo not given)	0	-3	-5	0	-1	-2	/	/	/	/
Cc1ccc(-c2nc3ccccc3nc2NN)cc1	5.1*	12*	18*	4	3	2.2*	2	11*	20*	1
Cc1ccc(NC(=O)N2CCc3ccccc32)cc1	-1	10*	15*	-1	3.7*	1.1*	2	11*	23*	1
Cc1ccc(OCc2nnc(SCC(=O)Nc3cccc4ccccc34)n2Cc2ccco2)cc1	/	-3	0	/	-1	-2	/	/	/	/
COc1ccccc1NC(CC(=O)c1ccccc1)C(=O)OCC(=O)c1ccc(C)cc1 (stereo not given)	3	8.5*	14*	4	3	0	2	15*	16*	1
Cc1cc(C)cc(NC(=O)c2cnn(-c3ccccc3)c2C2CCNCC2)c1	4	-1	-1	1	1	-1	/	/	/	/
O=C(Nc1ccc2ccccc2c1)c1onc2c1CCCC2	1	12*	14*	4	3	1.4*	2	6.4*	21*	1
COc1ccc(-c2nc3c4ccccc4ccn3c2Cc2cccc(F)c2)cc1OC	/	6.7*	16*	/	-1	1.0*	1	7.4*	14*	0
COc1ccccc1-c1nc(-c2ccc(C(=O)O)cc2)no1	2	1	3	2	1	0	/	/	/	/
O=C(N[C@@H](Cc1ccccc1)C(=O)NCP(=O)(O)OC(Cc1ccccc1)C(=O)O)OCc1ccccc1 (stereo not given in full)	/	1	0	/	/	-2	/	/	/	/
COc1cccc(CO[C@H]2C=C[C@@H](c3ccccc3)O[C@@H]2COC(C)=O)c1	/	1	1	/	0	-1	/	/	/	/
O=C(O)c1cccc(COc2ccc3c(c2)CCC3)c1	-9	10*	14*	3	3.6*	2.8*	2	12*	23*	1
COc1ccc(Cc2c(O)nc(SCC(=O)NC(C)(C)C)[nH]c2=O)cc1	0	-1	-3	1	0	-2	/	/	/	/
Cc1occc1C(=O)Nc1cccc(Cl)c1Cl	1	2	9	4	3	-1	/	/	/	/
CNCC(=O)N1CCN(c2ncc(C(F)(F)F)cc2Cl)CC1	0	-1	-1	2	0	-1	/	/	/	/
Brc1cccc(-c2n[nH]c(-c3ccccc3)n2)c1	2	12*	14*	3	3	1.8*	1	9.6*	21*	1
Cc1cc2nc(-c3ccc(C#N)cc3)c(Cc3ccsc3)n2c(C)c1Br	/	2	1	/	2	-1	/	/	/	/
O=C(COC(=O)c1cccc(S(=O)(=O)N2CCc3ccccc32)c1)Nc1ncc(C(F)(F)F)cc1Cl	-1	-1	1	3	0	-1	/	/	/	/
Nc1c(-c2cccs2)cnc2c(-c3ccc(F)cc3)cnn12	2	9.0*	16*	6	3	1.0*	2	6.6*	25*	1
SMILES	DAX1 inh-1	hcDAF12 agonist	hgDAF12 agonist	GAA850 FXN act	DAX1 inh-2	ssDAF12 agonist	LXR ag	hcDAF12 ag	hgDAF12 conf	LXR ag 2
CC(=O)Nc1ccc(NC(=O)CSc2nnc(NC(=O)c3ccccc3F)s2)cc1	1	7.1*	17*	0	3	0	1	7.2*	13*	0
COc1ccc(C=NNC(=O)c2ccncc2)cc1	/	0	3	/	1	-1	/	/	/	/
CC(=O)c1cc(-c2cccc(C#N)c2)c(=O)n2c1CCC2	/	-1	-1	/	0	-1	/	/	/	/
O=C(CCCc1ccccc1)NC12CC3CC(CC(C3)C1)C2	3	8.4*	17*	7	2	1.2*	1	6.9*	15*	1
Cc1ccc(C)c(NC(=O)c2ccccn2)c1	0	1	5	2	1	-1	/	/	/	/
Nc1cc(Cl)nc(N/N=C/c2c(O)ccc3ccccc23)n1	3	4	15*	4	2	0	/	/	10	1
COc1ccc(-c2cc3ccc(OC)cc3cn2)cc1	1	9.9*	21*	-3	4.2*	1.1*	2	12*	18*	1

Assay outcomes from PubChem.
